High-throughput results: PubChem BioAssay, National Center for Advancing Translational Sciences (NCATS)
Chronic BCR inh: qHTS Assay to Find Inhibitors of Chronic Active B-Cell Receptor Signaling; AID 493014, 2011; Potency, µM (series often up to 46.1 µM), for inactives: at the top dose activity change, negative = inhibition, actives largely listed as inhibitors; ABC-DLBCL IkBa-CBG/CBR reporter, luminescence ratio, 4 h; hit rate 0.05% among 340,000; active means well fitted inhibition curve with a large enough effect in the signal ratio, with a control signal flat, not every such curve was filed as active; inconclusive means small, poorly fitted or top-dose-only effect, or effect the other way, or a change in a side signal; the % refers to the signal ratio;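 further: potency means the concentration at half of the fitted maximal effect; plate controls were basal doxycycline-induced cells for no effect and cells given 10 µM MG132 for full effect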
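Compounds up to 46 uM were incubated four hours with TMD8 cells whose green CBG68 luciferase is fused to IkappaBalpha; red CBR luminescence normalised the signal, and concentration-effect curves were fitted to fusion, red and ratio data.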
MCF10A rerep: A quantitative high throughput screen for small molecules that induce DNA re-replication in MCF 10a normal breast cells. hit rate 2.9% among 350,000. Potency, µM (series often up to 46.1 µM), for the others: at the top dose activity, positive = re-replication, actives largely listed as activators. AID 624296, 2012. MCF 10A DNA re-replication, Hoechst nuclear intensity, 48 h; further: potency means the concentration at half of the fitted maximal effect; % of control where 0% means no effect; nearly all actives have a fitted effect of over 50% in size
SW480 rereplic: A quantitative high throughput screen for small molecules that induce DNA re-replication in SW480 colon adenocarcinoma cells; SW480 DNA re-replication, Hoechst DNA content imaging, 48 h; Potency, µM (highest dose often 46.1 µM), without a hit: at the top dose re-replication activation, usual class: activators; hit rate 1.8% among 340,000; AID 624297, 2012; further: potency means the concentration at half of the fitted maximal effect; % of control where 0% means no effect; nearly all actives have a fitted effect of over 55% in size
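Hoechst fluorescence of nuclei (405 nm excitation, 500-530 nm emission) measured by plate-scanning imager after 48 hr compound exposure at 37 C; re-replication scored as increased number of nuclei with elevated intensity.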
TDP1 cell noCPT: qHTS for Inhibitors of human tyrosyl-DNA phosphodiesterase 1 (TDP1): qHTS in cells in absence of CPT; hit rate 15% among 420,000; Potency, µM (highest dose often 46.2 µM), for the others: top-dose activity change, negative = growth inhibition, most hits filed as inhibitors; AID 686978, 2013; DT40 Tdp1-/- hTDP1 cells, no CPT, ATP luminescence, 48 h; further: potency means the concentration at half of the fitted maximal effect; on the % scale 0 is the no-effect control and ±100 the full control effect; nearly all actives have a fitted effect of over 55% in size
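Growth kinetics read by CellTiter-Glo luminescence after ≥48 hr at 37 °C. Cells: DT40 Tdp1-/- stably carrying human TDP1, 400 per well, compound exposure in the absence of CPT (DMSO vehicle).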
IL1B secr inh: qHTS for Inhibitors of Inflammasome Signaling: IL-1-beta AlphaLISA Primary Screen; THP-1 LPS/ATP IL-1B secretion, AlphaLISA, 16 h; hits give low values; activity change, % at 57.5 µM; hit rate 4.7% among 360,000; in the data active means activity change below about -50%; inconclusive means mostly about -30% to -49%; further: on the % scale 0 is the no-effect control and ±100 the full control effect
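THP-1 cells pretreated 1 hr with compounds (up to 57.5 uM final), then stimulated with LPS (250 ng/mL final) plus ATP (1.25 mM final); secreted IL-1B measured by AlphaLISA after 16 hr, decreased signal indicating inhibition.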
TDP1 cell CPT: qHTS for Inhibitors of human tyrosyl-DNA phosphodiesterase 1 (TDP1): qHTS in cells in presence of CPT; AID 686979, 2013; hit rate 12% among 420,000; Potency, µM (titrated, usually from 46.2 µM), without a hit: at the highest dose activity change, negative = growth inhibition, usual class: inhibitors; chicken DT40 Tdp1-/-;hTDP1 cells + 20 nM CPT, ATP luminescence, 48 h; further: potency means the concentration at half of the fitted maximal effect; on the % scale 0 is the no-effect control and ±100 the full control effect; nearly all actives have a fitted effect of over 55% in size
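Cell growth measured by CellTiter-Glo luminescence after a minimum 48 h, 37 C compound exposure with 20 nM CPT in Tdp1-knockout DT40 cells stably expressing hTDP1, seeded 400/well; qHTS titration format.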
Active calls of the source: *; ? = inconclusive; . = not tested or not shown; [ ] = dose if it differs, or a comment. Hits are enriched below; roughly 19% of the tested compounds scored in any of these assays. Unless noted, the call rests on the fitted dose curve; in most records, active means well fitted curve in the direction sought with a large enough effect; inconclusive means small, poorly fitted or top-dose-only effect, or another doubt; inactive means no such curve, though single readings can be large; an effect the other way counts as inactive or inconclusive.

SMILES	Chronic BCR inh	MCF10A rerep	SW480 rereplic	TDP1 cell noCPT	IL1B secr inh	TDP1 cell CPT
Cc1ccc(C)n1-c1cccc(C(=O)Nc2ccccc2)c1	-13%	4%	8%	15µM*	0	?
COc1ccc(C(=O)Oc2cc(/C=N/NC(N)=S)ccc2OC)cc1	8%	0%	-1%	-26%	13	-5%
O=C(CCS(=O)(=O)c1ccccc1)Nc1nc2c(s1)COc1ccccc1-2	9%	19%	6%	4.6µM*	-13	4.1µM*
O=C(O)c1cc(N/N=C/C=C/c2ccccc2[N+](=O)[O-])ccc1Cl	?	-4%	0%	-10%	8	-22%
COc1cc(-c2nnc(SCC(=O)c3ccc(C)cc3)o2)cc(OC)c1OC	?	12%	?	23µM*	-3	?
c1ccc(SC23CCCCN(CCC2)[C@]32CO2)cc1 (some centres undefined)	.	.	.	-22%	-14	-19%
C=CCN1C=CC(=O)CC1	3%	-21%	?	-2%	21	-14%
COc1ccc(Nc2nc(N)c3cc(OC)c(OC)cc3n2)cc1	.	.	.	18µM*	.	?
O=C(Cn1c(=O)oc2ccccc21)N(Cc1ccccc1)C1CCS(=O)(=O)C1 (centres undefined)	6%	?	-1%[9.22 µM]	?	-5	23µM*
Cc1ccc(/C=C/C(=O)Nc2sc3c(c2C#N)CCCC3)o1	-5%	?	1.2µM*	?	-21	?
CCCc1nc2ccc(C)cn2c1Cc1ccc(C)cc1	.	.	.	18µM*	-4	21µM*
O=C(NCc1cccs1)c1ccc2c(c1)N(Cc1ccccc1Cl)C(=O)c1ccccc1S2	-1%	.	.	-25%	.	-15%
c1csc(-c2noc(CN3CCc4sccc4C3)n2)c1	?	-4%	-3%	-1%	22	-5%
NC(C(=O)O)c1ccc(P(=O)(O)O)cc1 (centres undefined)	.	.	.	-7%	.	-4%
O=c1cc(N2CCN(c3ccccc3)CC2)[nH]c(=O)n1Cc1ccc(F)cc1	2%	0%	8%	-28%	-4	-25%
CCOC(=O)c1ccc(NC(=O)Cn2nc3c4ccccc4n(Cc4cccc(F)c4)cc-3c2=O)cc1	.	.	.	?	.	22%
CC[C@]12CCCN3CCc4c(n(c5ccccc45)C(=O)C1)[C@H]32	.	.	.	9.4µM*	.	11µM*
COc1cc2c(cc1OC)-c1cc(Nc3ccccc3C)nc(=O)n1CC2	?	2%	-13%	-7%	-13	-6%
CC(C)c1cc(Cn2c3ccccc3c(=O)n2C(C)Cn2cc(CCCC#N)nn2)on1 (centres undefined)	.	.	.	9%	-26	15%
COc1ccccc1C(c1nnnn1C(C)(C)C)N1CCCCCC1 (centres undefined)	?	-1%	10%	18µM*	-12	21µM*
Cc1ccc(NC(=O)CCN2CCC(Cc3ccccc3)CC2)cc1	-1%	5%	0%	?	-82*	8%
CC1=C(C(=O)OC2CCCC2)C(c2ccc(C)o2)C2=C(CC(c3cccs3)CC2=O)N1 (centres undefined)	?	?	?	16µM*	-28	?
CCN1C(=O)/C(=C2\Sc3ccccc3N2CC)OC1=S	9%	14%	?	-25%	0	-19%
Cn1c2ccccc2c(=O)c2ccc(C#CC3(O)CCCCC3)cc21	?	-4%	?	10µM*	-54*	13µM*
COc1ccc(NC(=O)C2Cc3c(-c4ccccc4Oc4ccccc4)ccnc3O2)cc1OC (centres undefined)	.	.	.	16µM*	-12	9.2µM*
SMILES	Chronic BCR inh	MCF10A rerep	SW480 rereplic	TDP1 cell noCPT	IL1B secr inh	TDP1 cell CPT
COc1ccc(/C=N/NC(=O)c2cccs2)c2ccccc12	.	?	3%	8.2µM*	-9	?
COc1cc(NC(=O)COc2ccc([N+](=O)[O-])cc2)ccc1NC(=O)c1ccco1	.	.	.	-8%	?	-4%
Cc1ccc(C2(C)NC(=O)N(CC(=O)Nc3ccc(-c4nc5ccc(C)cc5s4)cc3)C2=O)cc1 (centres undefined)	?	18µM*	636%	10µM*	55	?
COc1cc(NC(=O)c2ccco2)c(OC)cc1NC(=O)c1cc(OC)c(OC)c(OC)c1	?	3%	-4%	21µM*	-5	?
Cn1c(SCC(=O)N2CCc3ccccc32)nc2cccnc21	0%	-15%	-14%	21µM*	-9	16µM*
CN(Cc1ccc2c(c1)CCCN2C)C(=O)[C@H]1O[C@@H](n2cnc3c(N)ncnc32)[C@H](O)[C@@H]1O	.	.	.	?	-19	-27%
COc1ccc(NC(=O)CSc2nc(=O)n(CCN(C)C)c3c2CCCC3)cc1	-1%	8%	-5%	-14%	10	-25%
CC1=NN(c2nc(-c3ccc(C)cc3)cs2)C(=O)C1N=Nc1ccccc1O (centres undefined)	4%	?	0.73µM*	4.6µM*	241	4.1µM*
Cc1cc(C)nc(NC(=NCCc2c[nH]c3ccccc23)NC(=O)Nc2ccc(Cl)c(Cl)c2)n1	-4%	?	2%	13µM*	2	15µM*
